From ChEMBL document CHEMBL3988442, “University of Dundee, Small-Polar-MMV Screening Library” (2021)
For some assays here: Measured potencies and affinities stand elsewhere.

What was measured:
Parameters in all cases: scale not given: direction of the effect not stated beside the values
[1] = biological target: Protein translocase subunit SecA (Escherichia coli (strain K12)) (UniProt P10408); assay: Assay to Identify E. coli SecA ATPase Inhibitors; assay type: functional; conditions: 30 µM
[2] = biological target: T1, Ubiquitin-activating enzyme e1, putative (Leishmania donovani (strain BPK282A1)) (UniProt E9BSI1); assay: Leishmania donovani Ubiquitin Activating Enzyme (LdE1); assay type: functional; conditions: 30 µM
T1 sequence (whole entry): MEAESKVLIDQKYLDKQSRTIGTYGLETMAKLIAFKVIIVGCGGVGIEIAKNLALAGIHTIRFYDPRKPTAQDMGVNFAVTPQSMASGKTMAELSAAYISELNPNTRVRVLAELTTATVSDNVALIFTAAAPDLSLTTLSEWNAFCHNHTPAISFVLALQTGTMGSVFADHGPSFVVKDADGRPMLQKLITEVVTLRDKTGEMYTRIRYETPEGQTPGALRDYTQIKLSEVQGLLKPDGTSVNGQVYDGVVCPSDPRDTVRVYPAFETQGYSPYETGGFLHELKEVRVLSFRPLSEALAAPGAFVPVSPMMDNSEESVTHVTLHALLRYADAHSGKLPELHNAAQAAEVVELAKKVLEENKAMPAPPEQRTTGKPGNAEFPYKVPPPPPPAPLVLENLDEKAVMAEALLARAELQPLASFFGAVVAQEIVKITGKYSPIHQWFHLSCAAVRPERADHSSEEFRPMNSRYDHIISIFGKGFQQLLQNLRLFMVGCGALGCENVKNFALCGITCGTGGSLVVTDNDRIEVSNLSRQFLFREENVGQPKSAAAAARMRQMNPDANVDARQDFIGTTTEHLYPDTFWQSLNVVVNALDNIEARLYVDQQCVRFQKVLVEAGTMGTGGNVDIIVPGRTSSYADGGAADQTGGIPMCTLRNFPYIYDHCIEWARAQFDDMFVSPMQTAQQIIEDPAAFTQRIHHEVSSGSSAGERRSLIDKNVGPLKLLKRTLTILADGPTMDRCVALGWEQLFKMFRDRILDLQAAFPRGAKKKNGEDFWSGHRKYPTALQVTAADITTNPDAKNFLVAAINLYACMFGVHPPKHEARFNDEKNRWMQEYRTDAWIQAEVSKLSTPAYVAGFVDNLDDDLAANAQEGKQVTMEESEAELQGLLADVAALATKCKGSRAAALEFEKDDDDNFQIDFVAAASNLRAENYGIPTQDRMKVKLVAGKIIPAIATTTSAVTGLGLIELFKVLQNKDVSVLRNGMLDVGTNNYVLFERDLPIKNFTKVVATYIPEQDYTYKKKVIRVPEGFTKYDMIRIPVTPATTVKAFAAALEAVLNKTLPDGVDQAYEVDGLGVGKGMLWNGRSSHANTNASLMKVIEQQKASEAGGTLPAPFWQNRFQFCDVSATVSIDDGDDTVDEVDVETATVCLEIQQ

[3] = biological target: AMP-activated protein kinase, AMPK (Homo sapiens) (UniProt P54646+O43741+P54619+Q9UGJ0+Q9Y478+Q13131+Q9UGI9); assay: AMP-dependent Kinase enzyme assay. An in vitro enzyme assay that detects ADP turnover that is directly proportional to AMPK activity. This uses naive AMPK that is activated during the assay with MK-8722; assay type: functional; conditions: 30 µM
[4] = biological target: Sialic acid-binding Ig-like lectin 9 (Homo sapiens) (UniProt Q9Y336); assay: Hs-Siglec9 ALPHAscreen SOP 20170721; conditions: 10 µM
Sequence of Sialic acid-binding Ig-like lectin 9 (Homo sapiens) (Q9Y336 whole entry): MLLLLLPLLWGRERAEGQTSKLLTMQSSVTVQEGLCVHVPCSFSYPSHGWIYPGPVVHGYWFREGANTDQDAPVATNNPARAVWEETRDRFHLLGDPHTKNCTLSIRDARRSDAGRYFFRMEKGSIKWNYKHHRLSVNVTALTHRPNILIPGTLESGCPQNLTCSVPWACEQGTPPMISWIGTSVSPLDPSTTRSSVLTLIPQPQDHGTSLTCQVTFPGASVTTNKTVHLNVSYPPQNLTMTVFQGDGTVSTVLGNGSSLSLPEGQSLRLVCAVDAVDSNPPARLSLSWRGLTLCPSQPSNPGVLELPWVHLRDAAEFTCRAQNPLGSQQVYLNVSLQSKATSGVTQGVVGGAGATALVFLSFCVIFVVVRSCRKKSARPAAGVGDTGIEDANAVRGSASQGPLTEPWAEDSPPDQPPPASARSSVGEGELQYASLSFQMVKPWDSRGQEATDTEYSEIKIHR

Trypanosoma cruzi = assay: Trypanosoma cruzi phosphomannomutase and mannose-1-phosphate guanylyltransferase assay; assay type: functional; conditions: 10 µM
[5] = biological target: T2, Arginase-2, mitochondrial (Homo sapiens) (UniProt P78540); assay: in vitro enzyme assay to detect the production of urea directly proportional to the activity of Arginase II; assay type: functional; conditions: 33.3 µM; also: in the data most compounds retested in dose-response had high values
T2 sequence (whole entry): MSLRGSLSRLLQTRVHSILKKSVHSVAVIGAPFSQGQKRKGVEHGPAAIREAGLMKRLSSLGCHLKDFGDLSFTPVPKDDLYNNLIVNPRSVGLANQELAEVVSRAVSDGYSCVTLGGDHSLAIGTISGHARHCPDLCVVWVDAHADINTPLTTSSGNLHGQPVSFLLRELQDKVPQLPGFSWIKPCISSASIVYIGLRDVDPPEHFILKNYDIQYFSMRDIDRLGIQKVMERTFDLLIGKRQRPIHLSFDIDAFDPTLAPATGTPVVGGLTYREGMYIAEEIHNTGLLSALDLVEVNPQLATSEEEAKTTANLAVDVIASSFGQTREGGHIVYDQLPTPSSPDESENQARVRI

[6] = biological target: T3, Proteasome subunit beta (Trypanosoma cruzi) (UniProt O96673); assay: Trypanosoma cruzi proteasome chymotrypsin-like activity (TcProtChymo) assay.; also: in the data most compounds retested in dose-response had high values; assay type: functional; conditions: 9.37 µM
T3 sequence (whole entry): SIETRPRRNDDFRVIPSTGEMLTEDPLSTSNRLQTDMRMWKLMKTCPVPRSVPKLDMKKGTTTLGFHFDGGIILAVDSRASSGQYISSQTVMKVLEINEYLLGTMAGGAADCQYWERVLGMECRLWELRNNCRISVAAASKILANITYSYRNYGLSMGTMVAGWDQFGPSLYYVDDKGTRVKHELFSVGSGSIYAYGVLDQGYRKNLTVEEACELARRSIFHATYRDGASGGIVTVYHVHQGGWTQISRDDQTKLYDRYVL

Homo sapiens = species on record: Homo sapiens; assay: To identify inhibition of the IFN signalling (Jak-Stat) pathway via expression of an eGFP reporter gene under the control of an IFN-stimulated response element (ISRE) containing MxA promoter.; assay type: functional; conditions: 30 µM
[7] = biological target: T4, Tyrosyl-tRNA synthetase, putative (Trypanosoma cruzi (strain CL Brener)) (UniProt Q4DSP6); assay: Trypanosoma cruzi tyrosyl tRNA synthetase (TcYRS) _High Tyrosine SOP; assay type: functional; conditions: 30 µM; also: in the data most compounds retested in dose-response had high values
T4 sequence (whole entry): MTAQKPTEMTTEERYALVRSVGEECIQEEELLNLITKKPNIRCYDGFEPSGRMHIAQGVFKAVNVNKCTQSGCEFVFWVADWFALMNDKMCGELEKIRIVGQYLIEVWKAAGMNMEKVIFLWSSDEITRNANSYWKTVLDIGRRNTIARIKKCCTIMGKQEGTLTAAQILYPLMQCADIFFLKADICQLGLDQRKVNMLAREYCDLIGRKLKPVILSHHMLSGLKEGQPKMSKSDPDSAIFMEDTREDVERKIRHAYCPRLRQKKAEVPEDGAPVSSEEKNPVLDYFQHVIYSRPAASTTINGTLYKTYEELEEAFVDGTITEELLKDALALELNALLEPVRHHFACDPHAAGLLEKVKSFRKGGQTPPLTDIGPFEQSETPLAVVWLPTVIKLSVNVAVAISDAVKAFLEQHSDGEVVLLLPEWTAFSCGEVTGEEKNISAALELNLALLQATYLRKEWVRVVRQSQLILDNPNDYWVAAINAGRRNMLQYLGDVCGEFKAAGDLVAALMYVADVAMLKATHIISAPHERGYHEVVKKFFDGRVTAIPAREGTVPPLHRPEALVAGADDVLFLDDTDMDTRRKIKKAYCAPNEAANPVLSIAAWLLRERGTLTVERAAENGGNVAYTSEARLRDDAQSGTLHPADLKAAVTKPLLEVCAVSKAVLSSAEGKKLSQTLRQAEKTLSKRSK

[8] = biological target: T4, Tyrosyl-tRNA synthetase, putative (Trypanosoma cruzi (strain CL Brener)); assay: Trypanosoma cruzi tyrosyl tRNA synthetase (TcYRS) SOP; assay type: functional; conditions: 30 µM
[9] = biological target: Chromo domain-containing protein 1 (Saccharomyces cerevisiae (strain ATCC 204508 / S288c) (Baker's yeast)) (UniProt P32657); assay: ScCHD-1 Enzyme Inhibition Assay; assay type: functional; conditions: 30 µM; also: in the data most compounds retested in dose-response had high values
Sequence of Chromo domain-containing protein 1 (Saccharomyces cerevisiae (strain ATCC 204508 / S288c) (Baker's yeast)) (P32657 whole entry, the tested form may be a part): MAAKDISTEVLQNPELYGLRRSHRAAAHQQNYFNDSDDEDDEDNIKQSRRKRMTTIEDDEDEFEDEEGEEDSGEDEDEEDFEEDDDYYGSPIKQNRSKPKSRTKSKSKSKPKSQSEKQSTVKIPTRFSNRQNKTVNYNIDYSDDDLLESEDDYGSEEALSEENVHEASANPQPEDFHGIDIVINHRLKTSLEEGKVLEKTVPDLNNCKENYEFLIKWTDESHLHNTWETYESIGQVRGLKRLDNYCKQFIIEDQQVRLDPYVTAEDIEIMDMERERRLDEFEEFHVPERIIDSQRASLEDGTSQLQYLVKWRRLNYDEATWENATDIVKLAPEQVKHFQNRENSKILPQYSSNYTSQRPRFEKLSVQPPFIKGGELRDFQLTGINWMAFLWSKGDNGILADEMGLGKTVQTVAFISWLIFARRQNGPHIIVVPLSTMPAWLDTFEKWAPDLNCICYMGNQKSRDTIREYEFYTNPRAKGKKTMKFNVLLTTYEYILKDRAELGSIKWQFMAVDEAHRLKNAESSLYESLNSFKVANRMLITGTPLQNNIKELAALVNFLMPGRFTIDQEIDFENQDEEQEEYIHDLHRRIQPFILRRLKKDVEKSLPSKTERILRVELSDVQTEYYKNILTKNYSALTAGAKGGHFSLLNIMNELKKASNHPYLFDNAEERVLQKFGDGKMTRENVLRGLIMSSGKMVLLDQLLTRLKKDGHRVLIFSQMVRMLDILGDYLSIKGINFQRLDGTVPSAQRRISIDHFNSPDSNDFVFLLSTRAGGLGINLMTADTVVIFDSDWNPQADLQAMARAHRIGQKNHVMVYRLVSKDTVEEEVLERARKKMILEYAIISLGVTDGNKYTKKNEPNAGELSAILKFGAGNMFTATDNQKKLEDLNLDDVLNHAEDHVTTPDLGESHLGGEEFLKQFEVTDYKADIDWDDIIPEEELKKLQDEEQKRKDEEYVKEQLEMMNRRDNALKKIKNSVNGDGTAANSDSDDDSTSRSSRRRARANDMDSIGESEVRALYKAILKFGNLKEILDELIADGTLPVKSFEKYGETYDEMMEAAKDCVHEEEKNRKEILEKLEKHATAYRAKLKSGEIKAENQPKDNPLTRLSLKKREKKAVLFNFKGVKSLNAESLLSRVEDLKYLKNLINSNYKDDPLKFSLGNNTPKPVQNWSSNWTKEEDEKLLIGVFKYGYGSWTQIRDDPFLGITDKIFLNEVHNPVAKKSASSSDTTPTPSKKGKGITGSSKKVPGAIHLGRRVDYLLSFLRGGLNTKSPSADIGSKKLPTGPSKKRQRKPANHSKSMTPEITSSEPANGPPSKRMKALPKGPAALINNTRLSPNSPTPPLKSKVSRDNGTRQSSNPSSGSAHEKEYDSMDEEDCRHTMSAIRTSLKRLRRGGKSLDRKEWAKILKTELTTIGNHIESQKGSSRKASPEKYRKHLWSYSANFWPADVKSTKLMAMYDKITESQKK

Sequence of Protein translocase subunit SecA (Escherichia coli (strain K12)) (P10408 whole entry): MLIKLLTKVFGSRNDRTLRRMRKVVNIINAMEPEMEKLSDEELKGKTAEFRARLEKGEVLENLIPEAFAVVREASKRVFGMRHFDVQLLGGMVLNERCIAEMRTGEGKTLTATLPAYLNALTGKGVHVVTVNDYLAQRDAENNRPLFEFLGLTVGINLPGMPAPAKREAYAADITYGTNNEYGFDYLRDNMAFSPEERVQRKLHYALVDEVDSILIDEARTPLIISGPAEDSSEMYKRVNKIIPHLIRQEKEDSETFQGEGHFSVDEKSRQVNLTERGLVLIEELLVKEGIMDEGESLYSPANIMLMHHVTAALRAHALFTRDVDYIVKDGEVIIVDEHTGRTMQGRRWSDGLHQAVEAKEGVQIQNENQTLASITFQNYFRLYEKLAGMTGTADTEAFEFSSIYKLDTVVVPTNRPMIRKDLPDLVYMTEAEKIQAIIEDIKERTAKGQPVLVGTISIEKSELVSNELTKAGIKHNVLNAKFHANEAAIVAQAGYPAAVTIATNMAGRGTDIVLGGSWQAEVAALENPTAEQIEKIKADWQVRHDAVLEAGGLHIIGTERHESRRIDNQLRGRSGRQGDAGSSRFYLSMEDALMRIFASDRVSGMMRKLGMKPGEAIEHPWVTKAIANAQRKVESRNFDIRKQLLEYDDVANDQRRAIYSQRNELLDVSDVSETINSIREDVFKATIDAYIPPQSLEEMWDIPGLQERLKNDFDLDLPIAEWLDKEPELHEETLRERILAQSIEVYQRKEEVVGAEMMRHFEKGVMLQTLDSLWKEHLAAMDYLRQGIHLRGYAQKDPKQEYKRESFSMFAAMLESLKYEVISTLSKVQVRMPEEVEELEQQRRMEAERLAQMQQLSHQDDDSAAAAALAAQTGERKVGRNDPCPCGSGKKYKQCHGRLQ

SMILES | Percent Effect [1] | Percent Effect [2] | Percent Effect [3] | Percent Effect [4] | Percent Effect (Trypanosoma cruzi) | Percent Effect [5] | Percent Effect [6] | Percent Effect (Homo sapiens) | Percent Effect [7] | Percent Effect [8] | Percent Effect [9]
COc1cccc(CN2CCOC(Cn3nc(C)cc3C)C2)c1 (configuration not stated) | -1.25% | 2.7% | 25.1% | -0.918% | -4.88% | 1.67% | 18.2% | -11.1% | 7.92% | 15.8% | 8.67%
Cc1cc(CN(C)C(=O)NCc2cccc(N3CCCC3=O)c2)no1 | -4.74% | 7.59% | -1.15% | 7.78% | 6.14% | -4.94% | -4.5% | -10.2% | 1.48% | 1.27% | -1.62%
Cc1cc2n(n1)CC(CNC1CCN(c3ccc(F)cc3)CC1)CN2 (configuration not stated) | -2.69% | 8.11% | -9.27% | 18.6% | 6.35% | 15.1% | -0.0858% | -21.8% | 1.07% | 18.5% | -6.89%
CN(C)C(=O)c1nc2c(s1)CCN(C(=O)c1ccc(Cl)cc1)CC2 | -2.69% | 18.7% | -9.31% | -1.54% | 2.7% | -29.6% | 10.4% | -8.27% | 9.38% | 30% | -12.2%
COCc1noc(C2(c3ccc(Br)cc3)CCOCC2)n1 | -2.85% | -2.7% | 1.95% | -4.39% | -6.95% | 1.91% | 9.83% | 4.48% | -1.59% | 4.88% | -3.06%
Cn1nc(CNC(=O)C2COc3ccccc3O2)cc1C1CC1 (configuration not stated) | -5.12% | -2.6% | 21.3% | -1.75% | -3.85% | -3.23% | 8.36% | 1.88% | 0% | -6.41% | -1.13%
O=C(CCn1ccccc1=O)Nc1ccc(I)cc1 | -2.63% | 2.7% | -7.9% | 21.2% | 0.684% | -0.248% | 16.6% | 5.89% | 1.07% | 6.17% | 6.86%
Cc1cc(C(=O)NCc2ccccn2)no1 | 0.824% | 2.7% | -14.1% | -0.919% | 2.92% | -3.21% | 6.49% | 7.17% | 3.45% | -63% | 0.179%
Cc1cc(C)n(CC(=O)N(C)Cc2csc(-c3cccs3)n2)c(=O)n1 | 0.251% | 0% | -4.15% | 2.64% | 1.66% | 7.29% | 19.5% | 17.8% | 6.01% | 18.5% | -6.32%
Cc1cc(C)n(CC2CCCN2C(=O)c2ccc(C(N)=O)cn2)n1 (configuration not stated) | -6.82% | 16.5% | 1.06% | -0.198% | 2.56% | 1.5% | 7.38% | 7.83% | -3.12% | 17.7% | -27.9%
CCc1ccc(C(=O)N2CCCC(c3noc(CC)n3)C2)o1 (configuration not stated) | -0.983% | 2.6% | 7.44% | 4.61% | 3.04% | 0.21% | 4.12% | 3.88% | 0.952% | 7.06% | -10.5%
CN(C)C(CNC(=O)NCCc1cccc(O)c1)c1ccco1 (configuration not stated) | -1.55% | 5.41% | 0.167% | 22.4% | 3.81% | 6.7% | 13% | -1.66% | 0% | 6.17% | -9.98%
Cc1cc(C)n(CC2CCCN2Cc2c(C)noc2C)n1 (configuration not stated) | -2.91% | -2.7% | 33.8% | 8.4% | 6.51% | -0.802% | 5.59% | 9.49% | 2.46% | 11.1% | -10.7%
Cc1nn(C)c(Cl)c1CNCc1cccnc1N1CCN(C)CC1 | -3.92% | 13.2% | 2.58% | 7% | 2.24% | -5.92% | 17.4% | 4.03% | 3.19% | 18.2% | -6.12%
O=C(CN1CCc2cncnc2C1)NCCOc1ccccc1 | -4.25% | 21.1% | -16.1% | -13.3% | -2.33% | -12.9% | 0.592% | 0.604% | 25.1% | 25.9% | -2.98%
Cn1cc(CN2CC[C@@H]3[C@@H](CCC(=O)N3CCC3=CCCCC3)C2)cn1 | -5.13% | 8.22% | 4.85% | 0.26% | 0.992% | -2.79% | 10.7% | -22.4% | 0% | 1.24% | 1.06%
Cc1nccc([C@H]2C[C@@H]3CCN(S(=O)(=O)N(C)C)C[C@H]3O2)n1 | -2.42% | 8.11% | -3.13% | 27.4% | 5.18% | 17.6% | 3.35% | -26.1% | 4.3% | 16.1% | -6.72%
Cc1nc2c(c(C)c1CC(=O)NCc1cccc(C#N)c1)c(=O)[nH]n2C | -4.87% | 7.79% | 6.32% | 0.967% | -4.21% | 1.9% | 1.05% | 31.2% | 2.86% | 11.8% | -1.91%
COc1ccc(Br)c(C(=O)NCC2CCN(C(=O)c3ccoc3)CC2)c1 | -6.69% | 5.48% | 7.36% | -0.134% | 0.783% | 3.18% | 12.4% | 7.16% | 5.38% | 17.5% | -6.16%
CC(C)c1cc(NCC(C)N2CCCC2)n2nccc2n1 (configuration not stated) | 1.2% | 8.11% | 1.17% | 6.08% | -2.51% | -1.43% | 20.5% | 6.7% | 12.2% | 17.1% | -5.28%
CN1CC(=O)N(c2ccsc2)CC12CCN(S(C)(=O)=O)C2 (configuration not stated) | -4.15% | 0% | -4.23% | -4.81% | 6.84% | -2.5% | 20% | -12.5% | 3.96% | 11% | -0.42%
CCc1ncc2c(n1)CN(Cc1nc(-c3ccsc3)no1)CC2 | -3.47% | -18.4% | -15.2% | -3.23% | -1.77% | -0.719% | 7.02% | -16.8% | 9.36% | -1.24% | 8.2%
